The source made the active and inactive calls. Unless noted, no rule for the calls is given here.
What was measured:
[1] = compound effects on lung adenocarcinoma cell viability – A549, calcein-AM fluorescence, 48 h, basal, profiling panel (AID 1162); settings: higher = more signal; also: test concentration not given here
[2] = compound effects on differentiated 3T3-L1 adipocyte viability – cell-based, 3T3-L1 adipocytes, calcein-AM fluorescence, 48 h, basal, profiling panel (AID 1163); settings: 3T3-L1 adipocytes viability, higher = more signal; also: test concentration not given here
[3] = compound effects on hepatocellular carcinoma cell viability – HepG2, calcein-AM fluorescence, 48 h, basal, profiling panel (AID 1164); settings: higher = more signal; also: test concentration not given here
[4] = compound effects on multiple myeloma cell viability – MM1S, calcein-AM fluorescence, 48 h, basal, profiling panel (AID 1165); settings: higher = more signal;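 also: viability of MM1S multiple myeloma cells under basal unstimulated conditions; test concentration not given here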
[5] = calcein-AM signal in unstimulated myeloma cells – cell-based, calcein-AM fluorescence, 48 h, PK04 Diversity Set, profiling panel (AID 1166); settings: RPMI8226 myeloma viability, higher = more signal;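 also: cells grown under basal conditions without added stimulus; test concentration not given here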
[6] = JC-1 mitochondrial signal, unstimulated HepG2 cells – cell-based, JC-1 fluorescence, 24 h, 100 nL compound, profiling panel (AID 1167); settings: HepG2 mitochondrial potential, higher = more signal; also: test concentration not given here
[7] = JC-1 mitochondrial signal, unstimulated adipocytes – cell-based, JC-1 fluorescence, 3T3-L1 adipocytes, 24 h, 100 nL compound, profiling panel (AID 1168); settings: JC-1 mitochondrial fluorescence, higher = more signal, called active from +8 up or from −8 down; also: test concentration not given here
[8] = JC-1 mitochondrial signal, unstimulated myeloma cells – cell-based, JC-1 fluorescence, RPMI8226, 24 h, 100 nL compound, profiling panel (AID 1169); settings: JC-1 mitochondrial potential fluorescence, higher = more signal; also: test concentration not given here
[9] = JC-1 mitochondrial signal, unstimulated MM1S myeloma – cell-based, JC-1 fluorescence, 24 h, 100 nL compound, profiling panel (AID 1170); settings: MM1S mitochondrial potential, higher = more signal; also: test concentration not given here
[10] = resazurin metabolic signal in A549 cells – cell-based, resazurin fluorescence, 24 h, PK04 Diversity Set, profiling panel (AID 1171); settings: A549 viability, higher = more signal, called active from +8 up or from −8 down; also: test concentration not given here
[11] = resazurin metabolic signal in HepG2 cells – cell-based, resazurin fluorescence, 24 h, PK04 Diversity Set, profiling panel (AID 1172); settings: HepG2 viability, higher = more signal; also: test concentration not given here
[12] = budding yeast growth changes without added modifier – OD600, strain BY4716, 24 h, basal condition, primary screen (AID 1173); settings: S. cerevisiae BY4716 growth, OD600, 24 h; higher = more signal, called active from +8 up or from −8 down
[13] = viability profiling in MM1S myeloma cells – cell-based, resazurin fluorescence, basal, 24 h, PK04 Diversity Set, profiling panel (AID 1174); settings: higher = more signal, called active from +8 up or from −8 down; also: test concentration not given here
[14] = target: Dihydroorotate dehydrogenase (quinone), mitochondrial (Plasmodium falciparum (isolate 3D7)) (UniProt Q08210); test: inhibition of P. falciparum DHODH – biochemical, C-terminal His tag, absorbance 600 nm, primary screen (AID 1175); settings: PfDHODH enzyme, DCIP absorbance 600 nm; higher = more signal, called active from +8 up or from −8 down;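 also: recombinant parasite enzyme with a five histidine tag at its C terminus; test concentration not given here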
[15] = inhibition of PAO1 biofilm formation – strain PAO1, LB-PBS medium, absorbance 600 nm, primary screen (AID 1176); also: test concentration not given here; settings: P. aeruginosa PAO1 growth/biofilm, A600, 12 h; higher = more signal
[16] = growth modulation of vineyard yeast isolate – strain RM11-1a, OD600, basal, 24 h, primary screen (AID 1177);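 also: cultures grown under basal conditions with no added stressor; test concentration not given here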; settings: S. cerevisiae RM11-1a growth, OD600, 24 h; higher = more signal, called active from +8 up or from −8 down
[17] = growth of efflux-deficient E. coli DRC39 – strain DRC39, OD650, 24 h, E. coli filamentation inducers, primary screen (AID 1178);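 also: growth measured as culture turbidity by optical density at 650 nm; test concentration not given here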; settings: E. coli DRC39 acrAB, higher = more signal, called active from +8 up or from −8 down
[18] = growth of efflux-deficient E. coli DRC39 – strain DRC39, OD650, 48 h, E. coli filamentation inducers, primary screen (AID 1179);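 also: screen aims at cell division blockers that make cells filament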; settings: E. coli DRC39 delta-acrAB growth, higher = more signal, called active from +8 up or from −8 down
[19] = viability profiling in RPMI8226 myeloma cells – cell-based, resazurin fluorescence, basal, 24 h, PK04 Diversity Set, profiling panel (AID 1180); settings: higher = more signal;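 also: RPMI8826 multiple myeloma cell line at 5000 cells per well; test concentration not given here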
[20] = target: E3 ubiquitin-protein ligase XIAP (Homo sapiens) (UniProt P98170); test: small molecules binding XIAP protein – biophysical, small-molecule microarray, fluorescence 635 nm, primary screen (AID 1181); settings: higher = more signal;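 also: score merges 667 nm emission and signal to noise over triplicate slides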
Chain of E3 ubiquitin-protein ligase XIAP (Homo sapiens) (P98170 whole entry, looked up): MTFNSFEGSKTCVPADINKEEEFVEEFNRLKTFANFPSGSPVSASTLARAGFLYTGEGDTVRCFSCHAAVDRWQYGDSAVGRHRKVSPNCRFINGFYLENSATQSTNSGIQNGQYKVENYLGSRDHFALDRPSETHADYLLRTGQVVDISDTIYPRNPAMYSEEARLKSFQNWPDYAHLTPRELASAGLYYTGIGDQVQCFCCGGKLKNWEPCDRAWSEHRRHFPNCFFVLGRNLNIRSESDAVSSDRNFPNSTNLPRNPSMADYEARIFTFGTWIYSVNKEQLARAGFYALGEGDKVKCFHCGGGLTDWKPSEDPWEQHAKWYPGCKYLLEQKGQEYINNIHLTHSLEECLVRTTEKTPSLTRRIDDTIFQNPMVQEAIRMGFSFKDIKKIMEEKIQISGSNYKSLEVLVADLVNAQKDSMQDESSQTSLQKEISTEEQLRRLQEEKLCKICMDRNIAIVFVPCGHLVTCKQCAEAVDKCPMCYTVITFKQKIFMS

Chain of Dihydroorotate dehydrogenase (quinone), mitochondrial (Plasmodium falciparum (isolate 3D7)) (Q08210 whole entry, looked up): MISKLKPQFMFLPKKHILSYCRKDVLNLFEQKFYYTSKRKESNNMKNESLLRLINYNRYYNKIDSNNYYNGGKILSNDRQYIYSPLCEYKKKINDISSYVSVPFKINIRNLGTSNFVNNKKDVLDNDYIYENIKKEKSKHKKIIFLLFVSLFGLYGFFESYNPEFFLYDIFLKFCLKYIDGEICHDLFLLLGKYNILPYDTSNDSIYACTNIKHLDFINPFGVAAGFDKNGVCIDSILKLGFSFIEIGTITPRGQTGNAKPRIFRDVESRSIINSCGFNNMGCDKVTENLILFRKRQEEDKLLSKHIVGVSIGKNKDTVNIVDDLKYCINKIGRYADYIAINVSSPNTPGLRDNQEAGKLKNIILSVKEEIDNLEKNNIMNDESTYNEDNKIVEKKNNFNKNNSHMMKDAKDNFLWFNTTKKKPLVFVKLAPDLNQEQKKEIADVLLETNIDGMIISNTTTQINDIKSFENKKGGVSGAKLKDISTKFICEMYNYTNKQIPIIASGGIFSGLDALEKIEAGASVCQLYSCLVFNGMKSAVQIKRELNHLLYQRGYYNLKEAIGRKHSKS

Row | SMILES | z-score [1] | z-score [2] | z-score [3] | z-score [4] | z-score [5] | z-score [6] | z-score [7] | z-score [8] | z-score [9] | z-score [10] | z-score [11] | z-score [12] | z-score [13] | composite z-score [14] | z-score [15] | z-score [16] | z-score [17] | z-score [18] | z-score [19] | composite z-score [20]
1 | [N-]=[N+]=NCc1ccccc1C[C@@]1(C(=O)O)N=C(c2ccc(OCCCO)cc2)O[C@@H]1c1ccccc1CN=[N+]=[N-] | 0.737 | 0.2 | 0.0664 | -0.274 | -2.21 | -0.168 | -0.186 (inactive) | -0.477 | -0.824 | 0.855 (inactive) | 1.86 | -4 (inactive) | 0.781 (inactive) | -1.62 (inactive) | -0.608 (inactive) | -0.916 (inactive) | 0.274 (inactive) | 0.697 (inactive) | 1.03 | 0.209
2 | Cc1ccc(S[C@]2(C(=O)NCCCN(C)C)CC(=O)N(Cc3ccccc3Cl)[C@@H]2c2ccc(CO)cc2I)cc1 | 0.171 | 0.908 | -0.696 | -2.41 | -3.15 | 1.25 | 0.722 (inactive) | -0.351 | -0.984 | 0.515 (inactive) | -0.0565 | -2.11 (inactive) | -2.51 (inactive) | 0.648 (inactive) | -0.833 (inactive) | 0.995 (inactive) | 0.165 (inactive) | -0.352 (inactive) | -1.5 | -0.133
3 | CC(C)C(=C=CC[C@@H](O)c1ccc(OCCO)cc1)CCO | -0.45 | 0.721 | -0.164 | 0.626 | 0.991 | 0.871 | 0.437 (inactive) | -0.21 | -1.11 | 1.22 (inactive) | 1 | -3.28 (inactive) | 1.21 (inactive) | -2.88 (inactive) | 0.13 (inactive) | -1.17 (inactive) | 1.61 (inactive) | 1.52 (inactive) | 1.52 | -0.0645
4 | C=CCOC(=O)[C@@H]1[C@H]2C(=O)O[C@H](c3ccccc3)[C@H](c3ccccc3)N2[C@H](c2ccc(OCCOC(=O)[C@H]3C[C@H]4C(=O)NCC(=O)N4[C@H]3c3ccc(O)cc3)cc2)[C@@]12C(=O)Nc1ccc(I)cc12 | -0.441 | -0.105 | 0.273 | -0.172 | -0.0622 | -1.59 | 0.91 (inactive) | -0.772 | -1 | 1.1 (inactive) | -0.675 | 2.01 (inactive) | -0.349 (inactive) | -1.14 (inactive) | 3.08 (inactive) | 1.28 (inactive) | -0.0185 (inactive) | -0.282 (inactive) | -0.331 | -0.0669
5 | [N-]=[N+]=Nc1ccccc1[C@@H]1OC(c2ccc(OCCCO)cc2)=N[C@]1(Cc1ccccc1)C(N)=O | 0.289 | -0.186 | 0.765 | -0.835 | -2.14 | 0.308 | 0.119 (inactive) | -0.719 | -0.789 | -0.199 (inactive) | 1.2 | -0.821 (inactive) | -0.622 (inactive) | 0.474 (inactive) | -0.0558 (inactive) | 1.19 (inactive) | 0.673 (inactive) | 0.481 (inactive) | -0.589 | 0.0838
6 | C=CCNC(=O)[C@H]1[C@@H]2C(=O)O[C@@H](c3ccccc3)[C@@H](c3ccccc3)N2[C@@H](c2ccc(O)cc2)[C@]12C(=O)Nc1ccc(C#CC3=CCCCC3)cc12 | -0.931 | -0.826 | -0.66 | -3.3 | -4.46 | -0.341 | 0.523 (inactive) | -1.14 | -1.79 | -1.63 (inactive) | -0.118 | -0.147 (inactive) | -2.44 (inactive) | 0.018 (inactive) | 1.41 (inactive) | 1.87 (inactive) | 0.322 (inactive) | 0.628 (inactive) | -5.43 | -0.124
7 | CCCC=C(CCC)[C@@H](NS(=O)(=O)c1ccc(Cl)cc1)c1ccccc1 | -1.61 | -0.224 | -1.42 | -1.18 | -3.77 | -3.69 | 0.0744 (inactive) | -0.372 | -0.676 | 2.17 (inactive) | 1.1 | 0.733 (inactive) | 0.604 (inactive) | -0.532 (inactive) | 1.97 (inactive) | -0.233 (inactive) | -0.558 (inactive) | -1 (inactive) | -0.321 | 0.102
8 | O=C1c2ccccc2[C@@]2(Cc3ccccc3N(Cc3ccccc3)C2=O)[C@H](c2ccc(CO)cc2)N1Cc1ccccc1 | -0.574 | -0.269 | -0.643 | 0.0744 | -0.851 | -0.0723 | -0.271 (inactive) | 0.167 | -0.353 | -0.381 (inactive) | -0.739 | -0.773 (inactive) | -0.851 (inactive) | -2.87 (inactive) | 0.0714 (inactive) | -0.153 (inactive) | -0.0466 (inactive) | -0.0261 (inactive) | -0.982 | -0.0525

— PubChem BioAssay
